Measurements: the supplement of paper PMC7156485
Values joined by “and” are separate entries in the source; they are usually repeats but may differ in a detail not shown here. Equal entries are not always repeated. ± gives the standard deviation of the averaged measurements.

Key:
Details in all cases: concentration: 10 µM; 24 h
HCC1569 [1] = assay: cell number relative to DMSO (% of DMSO); higher = more cells (less growth inhibition / toxicity)
In short: (§1)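 H1.0 nuclear intensity or cell number is stated as percent of the plate control, based on the median of replicates, and HCC1569 values were smoothed for positional effects. These came from HCC1569 and TDF cells treated with compounds at 10 µM for 24 h at 37 °C in triplicate, then fixed in 3.7% formaldehyde and stained with a rabbit anti-H1.0 antibody, an AlexaFluor 647 secondary and DAPI.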

TDF [2] = assay: as above
In short: as §1

TDF [3] = assay: H1.0 immunofluorescence intensity relative to DMSO (% of DMSO); higher = stronger H1.0 induction, active = 120 or more
In short: as §1

HCC1569 [4] = assay: H1.0 immunofluorescence intensity relative to DMSO (% of DMSO); higher = stronger H1.0 induction, active = 140 or more
In short: as §1
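For H1.0 immunofluorescence intensity relative to DMSO in this document: TDF is a line of transformed human dermal fibroblasts of mesenchymal origin.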
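For cell number relative to DMSO in this document: TDF denotes transformed human dermal fibroblasts of mesenchymal origin.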

**Q.** With O=C(O)c1cc([N+](=O)[O-])ccc1NCCCc1ccccc1 [5-Nitro-2-(3-phenylpropylamino)benzoic acid] as the compound, how does the cell number (HCC1569 [1]) read?
**A.** Its cell number is 105.

**Q.** And the cell number (TDF [2])?
**A.** The cell number was 102.

**Q.** What about the H1.0 immunofluorescence intensity (TDF [3]) of the same compound?
**A.** The H1.0 immunofluorescence intensity was 91 (inactive).

**Q.** And the H1.0 immunofluorescence intensity (HCC1569 [4])?
**A.** Its H1.0 immunofluorescence intensity is 88.1 (inactive).

**Q.** Which cell number (HCC1569 [1]) does the source give for CCCC1CC(C(=O)NC(C(C)O)C2OC(SC)C(O)C(O)C2O)N(C)C1 (centres undefined) [Lincomycin] here?
**A.** The cell number was 103 ± 1.5.

**Q.** And the cell number (TDF [2])?
**A.** Its cell number is 113 ± 2.2.

**Q.** And the H1.0 immunofluorescence intensity (TDF [3])?
**A.** The H1.0 immunofluorescence intensity was 93.1 (inactive).

**Q.** What about the H1.0 immunofluorescence intensity (HCC1569 [4]) of the same compound?
**A.** Its H1.0 immunofluorescence intensity is 93 (inactive).

**Q.** Which cell number (HCC1569 [1]) does the source give for CCn1c(-c2nonc2N)nc2c(C#CC(C)(C)O)ncc(OCC3CCCNC3)c21 (centres undefined) here?
**A.** Its cell number is 72.9.

**Q.** What about the cell number (TDF [2]) of the same compound?
**A.** Its cell number is 71.5.

**Q.** And the H1.0 immunofluorescence intensity (TDF [3])?
**A.** The H1.0 immunofluorescence intensity was 103 (inactive).

**Q.** And the H1.0 immunofluorescence intensity (HCC1569 [4])?
**A.** Its H1.0 immunofluorescence intensity is 120 (inactive).

**Q.** For COC(C(=O)C(O)C(C)O)C1Cc2cc3cc(OC4CC(OC5CC(O)C(O)C(C)O5)C(O)C(C)O4)c(C)c(O)c3c(O)c2C(=O)C1OC1CC(OC2CC(OC3CC(C)(O)C(O)C(C)O3)C(O)C(C)O2)C(O)C(C)O1 (centres undefined) [Plicamycin], which cell number (HCC1569 [1]) is on record?
**A.** Its cell number is 60.8.

**Q.** What about the cell number (TDF [2]) of the same compound?
**A.** Its cell number is 36.

**Q.** And the H1.0 immunofluorescence intensity (TDF [3])?
**A.** Its H1.0 immunofluorescence intensity is 103 (inactive).

**Q.** What about the H1.0 immunofluorescence intensity (HCC1569 [4]) of the same compound?
**A.** Its H1.0 immunofluorescence intensity is 126 (inactive).

**Q.** CCC(C)C(CC)C(N)=O (centres undefined) [2-ethyl-3-methylpentanamide] was tested. Which cell number (HCC1569 [1]) did it give?
**A.** The cell number was 103.

**Q.** And the cell number (TDF [2])?
**A.** Its cell number is 107.

**Q.** And the H1.0 immunofluorescence intensity (TDF [3])?
**A.** The H1.0 immunofluorescence intensity was 92.3 (inactive).

**Q.** And the H1.0 immunofluorescence intensity (HCC1569 [4])?
**A.** The H1.0 immunofluorescence intensity was 96.6 (inactive).

**Q.** How did the cell number (HCC1569 [1]) turn out when Cc1ccc(NC(=O)c2cccc(N(C)C)c2)cc1NC(=O)c1ccc(O)cc1 was run?
**A.** Its cell number is 92.1 and 95.3.

**Q.** And the cell number (TDF [2])?
**A.** Its cell number is 100 and 94.1.

**Q.** And the H1.0 immunofluorescence intensity (TDF [3])?
**A.** Its H1.0 immunofluorescence intensity is 96.7 (inactive) and 105 (inactive).

**Q.** What about the H1.0 immunofluorescence intensity (HCC1569 [4]) of the same compound?
**A.** Its H1.0 immunofluorescence intensity is 110 (inactive) and 119 (inactive).

**Q.** NC(Cc1cccc(-c2ccccc2CP(=O)(O)O)c1)C(=O)O (stereo not drawn) [Phenylbenzene-omega-phosphono-alpha-amino acid] was tested. Which cell number (HCC1569 [1]) did it give?
**A.** The cell number was 99.4.

**Q.** And the cell number (TDF [2])?
**A.** The cell number was 104.

**Q.** And the H1.0 immunofluorescence intensity (TDF [3])?
**A.** Its H1.0 immunofluorescence intensity is 89.5 (inactive).

**Q.** What about the H1.0 immunofluorescence intensity (HCC1569 [4]) of the same compound?
**A.** The H1.0 immunofluorescence intensity was 105 (inactive).

**Q.** How did the cell number (HCC1569 [1]) turn out when NC(=O)c1ncn(C2OC(CO)C(O)C2O)c1O (centres undefined) [Mizoribine] was run?
**A.** Its cell number is 101.

**Q.** What about the cell number (TDF [2]) of the same compound?
**A.** Its cell number is 99.2.

**Q.** What about the H1.0 immunofluorescence intensity (TDF [3]) of the same compound?
**A.** Its H1.0 immunofluorescence intensity is 91.2 (inactive).

**Q.** And the H1.0 immunofluorescence intensity (HCC1569 [4])?
**A.** Its H1.0 immunofluorescence intensity is 89.3 (inactive).

**Q.** How did the cell number (HCC1569 [1]) turn out when COC(=O)C1=COC(C)C2CN3CCc4c([nH]c5ccccc45)C3CC12 (centres undefined) [Teterahydroalstonine] was run?
**A.** Its cell number is 102.

**Q.** And the cell number (TDF [2])?
**A.** Its cell number is 104.

**Q.** What about the H1.0 immunofluorescence intensity (TDF [3]) of the same compound?
**A.** Its H1.0 immunofluorescence intensity is 98.8 (inactive).

**Q.** And the H1.0 immunofluorescence intensity (HCC1569 [4])?
**A.** The H1.0 immunofluorescence intensity was 88 (inactive).

**Q.** For O=C(Nc1ncc([N+](=O)[O-])s1)c1ccc([N+](=O)[O-])c(Cl)c1 [3-chloro-4-nitro-N-(5-nitrothiazol-2-yl)benzamide], which cell number (HCC1569 [1]) is on record?
**A.** The cell number was 84.1.

**Q.** And the cell number (TDF [2])?
**A.** The cell number was 83.6.

**Q.** And the H1.0 immunofluorescence intensity (TDF [3])?
**A.** Its H1.0 immunofluorescence intensity is 108 (inactive).

**Q.** What about the H1.0 immunofluorescence intensity (HCC1569 [4]) of the same compound?
**A.** The H1.0 immunofluorescence intensity was 122 (inactive).

**Q.** COC(=O)[C@H](Cc1ccc([N+](=O)[O-])cc1)NC(=O)c1cccc2ccccc12 [methyl (2S)-2-(1-naphthoylamino)-3-(4-nitrophenyl)propanoate] was tested. Which cell number (HCC1569 [1]) did it give?
**A.** Its cell number is 92.4.

**Q.** And the cell number (TDF [2])?
**A.** Its cell number is 95.

**Q.** And the H1.0 immunofluorescence intensity (TDF [3])?
**A.** The H1.0 immunofluorescence intensity was 100 (inactive).

**Q.** What about the H1.0 immunofluorescence intensity (HCC1569 [4]) of the same compound?
**A.** The H1.0 immunofluorescence intensity was 101 (inactive).
